An excerpt weighted towards active compounds, which were near 6.2% of everything screened.
HCMV antiviral – human cytomegalovirus inhibition | 4.5% of 410,000 active | activity change, negative = inhibition, % at 57.5 µM | AID 1259415 | HFF cells, HCMV-luciferase reporter, 72 h; hits give low values; in the data active = activity change below about -60%; inconclusive = no clear call, values can overlap the other calls; inactive = above about -39%
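Luciferase read-out from HCMV-luciferase-infected HFFs (MOI 1 PFU/cell) 72 h post infection at 37C; compounds added after 16 h cell attachment; activity normalized between buffer-only basal and Salinomycin (10uM) inhibitor controls.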
MARV entry inh – Marburg virus entry inhibition; Marburg virus pseudotyped entry inhibition, cell reporter; Potency, µM (doses to about 37.8 µM), without a hit: at the top dose activity change, negative = inhibition, actives largely listed as inhibitors; 1.8% of 300,000 active; calls by dose curve; tested in HEK293 cells; note: potency is the fitted concentration of half-maximal effect
FMDV antiviral – foot and mouth disease virus antiviral activity. FMDV antiviral cell-based qHTS. Potency, µM (doses to about 57.9 µM), for the others: at the top dose activity change, negative = inhibition, most hits filed as inhibitors. 1.2% of 410,000 active. AID 1159524; calls by dose curve; tested in HEK293T cells; note: read-out not given here; potency is the fitted concentration of half-maximal effect; nearly all actives have a fitted effect of over 45% in size
Lassa entry inh – blocks Lassa virus binding to or entry into cells; Lassa virus pseudotype entry inhibition, cell reporter; 1.2% of 300,000 active; AID 540256; Potency, µM (highest dose often 37.9 µM), inactives show at the highest dose activity change, negative = inhibition, most hits filed as inhibitors; calls by dose curve; tested in HEK293 cells; note: potency is the fitted concentration of half-maximal effect; nearly all actives have a fitted effect of over 50% in size
The depositor's hits bear a star; u = inconclusive; x = not tested or not shown; + = active, no number; ! = not confirmed by another sample; [ ] = dose if it differs, or a comment. % is set by controls: 0 for no effect and ±100 for the full control effect.

SMILES	HCMV antiviral	MARV entry inh	FMDV antiviral	Lassa entry inh
CSc1cccc(NC(=O)Nc2ccccc2OCc2cc(=O)n3cc(C)ccc3n2)c1	-8	x	-6%	u
CCC1Oc2ccc(C)cc2N(CC(=O)NCCN2C(C)CCCC2C)C1=O (stereo unspecified)	-15	u	x	-13%
Cc1cccc(C)c1NC(=O)N1CCN(c2nc3ccccc3s2)CC1	-70*	u	0%	u
COc1ccc(CN2CCN(C(=O)C3CCC(CNS(=O)(=O)c4ccccc4)CC3)CC2)c(OC)c1OC (stereo unspecified)	-102*	u	u	-7%[46.1 µM]
CC(C)CCNC(=O)c1cc(C(=O)c2cc(F)ccc2O)cn(CCC(C)C)c1=O	-14	8%[46.1 µM]	-6%	1%
Cc1ccc(Nc2nc(N)c([N+](=O)[O-])c(N3CCCC(C)C3)n2)cc1C (stereo unspecified)	-62*	2.2µM*	u	-6%
CCN(C[C@H]1N[C@@](C)(C(=O)OC)[C@H]2C(=O)N(Cc3ccccc3)C(=O)[C@@H]12)C(=O)Nc1ccc(C)cc1	1	x	-12%	x
Cc1c(C(=O)Nc2ccc(-n3cnnn3)cc2)oc2ccccc12	-65*	17%	x	-20%
CC(=O)c1cccc(-c2cnc3c(NC=O)cc(-c4ccc(C(=O)N5CCOCC5)cc4)cn23)c1	-5	x	-11%	x
CCN(CC)c1ccc(/C=N/NC(=S)NCc2ccc(OC)cc2)cc1	16	u	-6%	3.7µM*
c1cncc(-c2nc(NCc3ccc4c(c3)OCO4)c3ccccc3n2)c1	0	x	u	x
O=C(Nc1ccc2ccccc2c1)C(C1CC1)n1c(=O)c(-c2cc3ccccc3[nH]2)nc2ccccc21 (stereo unspecified)	3	x	-19%	x
O=C(NC(Cc1c[nH]c2ccccc12)C(=O)Nc1ccc(F)c([N+](=O)[O-])c1)c1cccs1 (stereo unspecified)	-87*	0.79µM*	-24%	0.58µM*
CC1CN(C(=O)CCC(=O)Nc2cc(F)ccc2F)c2ccccc2S1 (stereo unspecified)	-78*	x	-10%	-3%[46.1 µM]
O=C(NNc1nc2ccccc2s1)c1ccc(F)cc1	-15	u	20%	-14%
COc1c(OC(C)=O)c(=O)n2c3ccccc3c3ccnc1c32	-6	x	-21%	x
Cc1cc(NC(=O)CSCC(=O)Nc2ccc(C)c(C)c2)no1	+	x	-16%	x
COc1ccc(N(CC(=O)NN=C2CCCCCCC2)S(=O)(=O)c2ccccc2)cc1	-64*	-11%	x	11%
Cc1cccc(N(C(=O)CNC(=O)c2ccco2)C(C(=O)NC2CCCCC2)c2cccnc2)c1 (stereo unspecified)	-16	25%[46.1 µM]	-10%	-22%
NC(=O)CSc1ncnc2c1nnn2Cc1ccc(F)cc1	-15	u	35µM*	-18%
Cc1ccc(Oc2ccc(C(=O)NCc3ccncc3)cc2)cc1	-83*	u	u	8.9µM*
CCOC(=O)c1ccc(N2C(=O)c3n[nH]c(-c4ccco4)c3C2c2ccc([N+](=O)[O-])cc2)cc1 (stereo unspecified)	-12	u	u	23µM*
CC(=O)N1c2c(cc(Br)cc2S(=O)(=O)NCc2cccnc2)CC1C (stereo unspecified)	41	-1%	52%	7%
COC(=O)[C@@H]1C2CCC(C(=O)Nc3ccccc3)(CC2)[C@@H]1C(=O)OC	26	32%	-16%	9%
Cc1c(C(=O)NCc2ccccc2C(F)(F)F)sc(=O)n1Cc1ccccc1C#N	-62*	x	-22%	x
SMILES	HCMV antiviral	MARV entry inh	FMDV antiviral	Lassa entry inh
O=C(C1CCCCC1)N1C[C@@H](O)[C@H](n2cc(-c3ccc(F)cc3)nn2)C[C@@H]1c1ccc(Cl)cc1	1	x	-2%	x
O=C(c1ccc([N+](=O)[O-])cc1)N1CCOC12CCN(c1ncc(C(F)(F)F)cc1Cl)CC2	12	-3%	u	-2%
CCc1cc2c(C)cc(C)cc2nc1SCC(=O)Nc1cc(C)on1	-4	14%[46.1 µM]	-8%	u
O=C(c1ccco1)N1CCN(C(=O)c2cnn(-c3ccc(F)cc3)c2-n2cccc2)CC1	20	x	-5%	x
N#C/C(=C/c1cn(-c2ccccc2)nc1-c1cccc(S(=O)(=O)N2CCCC2)c1)C(=O)NCc1ccco1	2	-20%	14%	u
CN(C)c1ccc(CNc2ncnc3sccc23)cc1	-82*	u	u	3.5µM*
Cc1ccccc1CN1[C@@H](Cc2ccccc2)COCCS1(=O)=O	-9	x	0%	x
O=C(N/N=C/c1ccc(C(F)(F)F)cc1)c1ccc(O)cc1	u	u	6%	u
C[C@H]1CCCC=CC2C[C@H](O)C[C@@H]2[C@H](O)C=CC(=O)O1 (stereo partly specified)	x	x	-19%	x
COc1cccc(/C=C2\SC(=O)N(CCC(=O)N3CCC(C(=O)O)CC3)C2=O)c1	-14	x	1%	x
CCOC(=O)c1c(C)[nH]c(C)c1C(=O)COC(=O)c1cccc(S(=O)(=O)N(CC)CC)c1	-26	-2%	-10%	22µM*
CCOC(=O)C1=C(c2ccccc2)N=c2sc(=Cc3cc(OC)c(OC)c(OC)c3)c(=O)n2C1c1cccs1 (stereo unspecified)	-14	x	-24%	x
CC(=O)NC1=C(C#N)C(c2ccccc2)c2c(ccc3ccccc23)O1 (stereo unspecified)	32	10µM*	-7%	u
COc1ccccc1NC(=O)c1cc(-c2ccc(C)o2)nc2ccccc12	-71*	u	-18%	2%
COc1ccc(CCNC(=O)CSc2cn(CCNC(=O)c3cccc(C(F)(F)F)c3)c3ccccc23)cc1OC	u	u	22µM*	u
COc1ccc(CNC(=O)CN(c2ccc(C(C)C)cc2)S(=O)(=O)c2c(C)nn(C)c2C)cc1	-17	-11%[46.1 µM]	-2%	u
COc1cccc(CNC(=O)[C@@H]2[C@@H](CO)[C@@H]3Cn4c(ccc(-c5cncnc5)c4=O)[C@H]2N3C(C)=O)c1	-101*	x	x	x
CCOC(=O)c1[nH]c2ccc(F)cc2c1NC(=O)CN1CCN(C/C=C/c2ccccc2)CC1	-22	u	32µM*	u
O=C1c2ccccc2-c2onc3ccc(Oc4ccccc4)c1c23	38	u	u	10µM*
Cc1ccc(-c2ocnc2C(=O)Nc2ccccc2NC(=O)c2ccccn2)cc1	u	u	-13%	-20%
O=C1NC(=O)C(=Cc2ccc(-c3cc(Cl)ccc3[N+](=O)[O-])o2)C(=O)N1	-8	u	20µM*	1%
O=C(O)c1ccc(/C=N/NC(=O)C2CC2(c2ccccc2)c2ccccc2)cc1 (stereo unspecified)	-13	x	x	x

Screening data from PubChem BioAssay.
